A short description of assay [1]: NCI Yeast Anticancer Drug Screen. Data for the rad50 strain (AID 155).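 Note: 0% = growth of vehicle-only cultures of the same strain.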 Conditions: S. cerevisiae rad50 strain growth inhibition; at 50.0 µM; stronger effect = higher value. The procedure, abridged:
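Cells are treated with compound, grown, and their growth is then scored against vehicle-only cultures of the same repair-deficient yeast strain.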

Assay [2] is described as follows: NCI Yeast Anticancer Drug Screen. Data for the mec2-1 strain (AID 157). Conditions: S. cerevisiae mec2-1 strain, at 50.0 µM, stronger effect = higher value. The procedure, abridged: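 Using mec2-1 yeast: add compound, measure growth, express inhibition versus vehicle-treated cultures.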
Assay [3] can be described thus: NCI Yeast Anticancer Drug Screen. Data for the sgs1 mgt1 strain (AID 161).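 Note: 0% = growth of cultures given vehicle only.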 Conditions: S. cerevisiae sgs1 mgt1 strain, at 50.0 µM, stronger effect = higher value. A digest of the protocol: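 Percent growth inhibition was derived by comparing compound-exposed mutant yeast with vehicle-exposed cultures. The strain carries alterations in DNA damage repair.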
Assay [4] is described as follows: NCI Yeast Anticancer Drug Screen. Data for the cln2 rad14 strain (AID 165).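 Note: 0% = growth equal to vehicle treated cultures.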 Conditions: S. cerevisiae cln2 rad14 strain, at 50.0 µM, stronger effect = higher value. The procedure, abridged:
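Yeast strain cln2 rad14, bearing defects in cell cycle control and DNA repair, serves as the test system; values reflect growth inhibition compared with vehicle.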

The nature of assay [5]: NCI Yeast Anticancer Drug Screen. Data for the bub3 strain (AID 167). Conditions: S. cerevisiae bub3 mutant strain, at 50.0 µM, stronger effect = higher value. The procedure, abridged: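 Part of a panel of yeast mutants defective in DNA damage repair or cell cycle regulation. Each strain is grown with compound, and inhibition is calculated relative to solvent-treated cultures.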
Assay [6] can be described thus: NCI Yeast Anticancer Drug Screen. Data for the mlh1 rad18 strain (AID 175). Conditions: S. cerevisiae mlh1 rad18 strain growth inhibition; at 50.0 µM; stronger effect = higher value. A digest of the protocol:
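Steps: expose repair-defective yeast to compound; measure growth; express inhibition against vehicle-treated controls.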

SMILES strings stand for the structures. The panel holds about 79,000 compounds, 15% with a hit somewhere; the sample as a whole holds those more often. Values without a mark were called inactive. Active and inactive are the calls of the source. Cut-off read from the data, not from the text of the source: active = growth inhibition above about 70%; inactive = the rest.

Regarding `CN(CC#N)CC#N`, the growth inhibition in assay [1] was 19%; in assay [2], 9.6%; in assay [3], 8.75%; in assay [4] it was -1.6%; in assay [5] it was 20.1%; in assay [6], 0.3%.

Regarding `CC1=NN2C(=O)CSC2=NC(C)(C)C1`, the growth inhibition in assay [1] is -5.35%; in assay [2], -12.8%; in assay [3], 7.45%; in assay [4], 25.9%; in assay [5] it was -5.75%; in assay [6], -9.95%.

With `CC12CCCC3(CC(=O)C(C)(C)C3C(=O)C1)C2` (stereo unspecified), the growth inhibition in assay [1] is -13.9%; in assay [2] it was -16.1%; in assay [3] it was -18.4%; in assay [4] it was 10.2%; in assay [5], 9.6%; in assay [6] it was 6.2%.

Turning to `CC(C)(C)c1c(C#N)nnc2cc(-c3ccccc3)nn12`, the growth inhibition in assay [1] was 7%; in assay [2], 8.85%; in assay [3], 21.9%; in assay [4], 25.1%; in assay [5] it was -17.3%; in assay [6], 9.15%.

`C/C=C(\C)c1cc(=O)c2c(C)cc3c(c2o1)C(=O)c1c(O)c(C2CC(C)(N(C)C)C(OC(C)=O)C(C)O2)cc(C2CC(N(C)C)C(O)C(C)O2)c1C3=O` (stereo unspecified): the growth inhibition was 17% in assay [1]; 1.95% in assay [2]; 9.8% in assay [3]; 7.35% in assay [4]; 8.15% in assay [5]; -59.6% in assay [6].

On to `O=[N+]([O-])c1ccc(OS(=O)(=O)O)cc1`, for which the growth inhibition in assay [1] is 17.8%; in assay [2] it was 4.45%; in assay [3], 20.5%; in assay [4], -9.85%; in assay [5] it was -4.1%; in assay [6], 8.55%.

With `O=C1Nc2ccccc2C1=O`, the growth inhibition in assay [1] is -0.85%; in assay [2], 11.4%; in assay [3], -31.8%; in assay [4], -22.5%; in assay [5], -12.3%; in assay [6], -50%.

Take `Cc1cc(C)[n+](C)c(/C=C/c2cccc([N+](=O)[O-])c2)n1`: the growth inhibition in assay [1] was 6.55%; in assay [2], -6.95%; in assay [3], 4.85%; in assay [4], 16.4%; in assay [5], 3.4%; in assay [6], 11.1%.

With `CC(=O)Nc1cc2cc(N=CN(C)C)ccc2oc1=O`, the growth inhibition in assay [1] is -24.9%; in assay [2], -43.4%; in assay [3] it was -16.4%; in assay [4], -10.8%; in assay [5] it was -18.1%; in assay [6] it was -7.4%.

For the compound `Cn1c2c(c(=O)c3c4[nH]c5c(c(=O)c4ccc31)CCCC5)CCCC2`, the growth inhibition in assay [1] is -10.2%; in assay [2] it was 3.7%; in assay [3], -15.1%; in assay [4] it was -5.65%; in assay [5], -4.95%; in assay [6] it was 3.6%.

Take `CSc1nc(C)c2c(n1)N(c1ccc(Cl)cc1)CC2`: the growth inhibition in assay [1] was 1.7%; in assay [2], -32.5%; in assay [3], -16.5%; in assay [4], -35.3%; in assay [5], -17.2%; in assay [6], -30.4%.

`CCCCCCCCCCCCCCCCCC(=O)N1CC[N+](C)(C)CC1`: the growth inhibition is 99.7% (active) in assay [1]; 99.7% (active) in assay [2]; 99.7% (active) in assay [3]; 99% (active) in assay [4]; 99.3% (active) in assay [5]; 99.5% (active) in assay [6].

For the compound `O=C(Nn1c(-c2ccccc2)nc2ccccc2c1=O)c1ccc([N+](=O)[O-])cc1`, the growth inhibition was -1.9% in assay [1]; 14.6% in assay [2]; 4.6% in assay [3]; -1% in assay [4]; 17.2% in assay [5]; 13.9% in assay [6].

On to `Cc1nc(N)sc1N=Nc1ccc(Br)cc1Br`, for which the growth inhibition in assay [1] was 85.2% (active); in assay [2] it was 68.8%; in assay [3], 86.8% (active); in assay [4], 63.1%; in assay [5] it was 46.9%; in assay [6], 76.4% (active).

Regarding `Brc1ccc(/C=C/c2ccnnc2)cc1`, the growth inhibition in assay [1] is 41.5%; in assay [2], 33.8%; in assay [3] it was 34.6%; in assay [4] it was 25.5%; in assay [5], 47.7%; in assay [6], 34.4%.

With `Cc1ccc(OC(=O)Nc2ccc(C(=O)O)c(O)c2)cc1`, the growth inhibition was -10.9% in assay [1]; 8.3% in assay [2]; 9.2% in assay [3]; -6.75% in assay [4]; -4.7% in assay [5]; -5.2% in assay [6].

Regarding `CC(=O)NNc1nc(C)c(C(/C=C/c2ccc([N+](=O)[O-])cc2)=N/NC(N)=S)s1`, the growth inhibition in assay [1] was -8.6%; in assay [2], -2.25%; in assay [3] it was -10%; in assay [4], -12.4%; in assay [5] it was -7.2%; in assay [6] it was 6.7%.

As for `CNNCCCC(=O)NC(C)C`, the growth inhibition in assay [1] is -5.7%; in assay [2] it was 6.65%; in assay [3], 9.25%; in assay [4] it was 2.75%; in assay [5] it was 7.8%; in assay [6], 7.85%.

As to `CCCCCCCCCCCc1cc(=O)n(-c2cc(Cl)ccc2Cl)n1C`, the growth inhibition is 99.1% (active) in assay [1]; 99.3% (active) in assay [2]; 99.5% (active) in assay [3]; 98.7% (active) in assay [4]; 99% (active) in assay [5]; 99.2% (active) in assay [6].

Turning to `CC1=NOC2(C1)C(=O)Nc1ccccc12` (stereo unspecified), the growth inhibition in assay [1] is 23.2%; in assay [2] it was 9.5%; in assay [3], 8.55%; in assay [4], 11.3%; in assay [5], 2.85%; in assay [6], 18.4%.

Consider `CCOC(=O)N(C)C`, for which the growth inhibition in assay [1] was 18.9%; in assay [2], 12.8%; in assay [3] it was 3.65%; in assay [4] it was 11.1%; in assay [5], 12.1%; in assay [6] it was 8%.

These data come from PubChem BioAssay (NCI).
